Compound activity: PubChem BioAssay, National Center for Advancing Translational Sciences (NCATS)
CHX counter: counter-screen hit for Shiga toxin inhibitors, cycloheximide. cell reporter, cycloheximide protein synthesis inhibition counterscreen. max response, %. 300,000 compounds, 12% hits; in the data active means max response mostly above about 13%, no sharp cut-off; inactive means mostly below about 14%; further: read at 38.3 µM for the half of the compounds with a filed dose; 0% is about no effect
Shiga inhibitor: Shiga toxin inhibition; Vero cells, Shiga toxin protein synthesis inhibition reporter; inhibition, % at 38.7 µM; 290,000 compounds, 9.2% hits; AID 2315; in the data active means inhibition mostly above about 28%, no sharp cut-off; inactive means mostly below about 43%; further: 0% is about no effect
LmPK inhibitor: LmPK (Leishmania mexicana) enzyme inhibition. Q27686. purified LmPK, Kinase-Glo ATP luminescence, 1 h. Potency, µM (titrated, usually from 57.5 µM), inactives show at the highest dose activity change, negative = inhibition, most hits filed as inhibitors. 290,000 compounds, 0.37% hits; further: potency means the concentration at half of the fitted maximal effect; on the % scale 0 is the no-effect control and ±100 the full control effect
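Screened at intermediate enzyme activity to detect both inhibitors and activators: LmPK at 0.1 nM, with a 0.5 nM enzyme column as activation reference. PEP 0.5 mM, ADP 0.1 mM; ATP detected by luminescence after 1 h.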
FBPA Giardia inh: blocks Giardia fructose-bisphosphate aldolase activity; A8B2U2; purified Giardia FBPA; Potency, µM (titrated, usually from 59.6 µM), for the others: at the highest dose activity, negative = inhibition, actives largely listed as inhibitors; 290,000 compounds, 0.71% hits; AID 2451; further: potency means the concentration at half of the fitted maximal effect; on the % scale 0 is the no-effect control and ±100 the full control effect; nearly all actives have a fitted effect of over 55% in size
Target sequence (A8B2U2 whole entry, looked up): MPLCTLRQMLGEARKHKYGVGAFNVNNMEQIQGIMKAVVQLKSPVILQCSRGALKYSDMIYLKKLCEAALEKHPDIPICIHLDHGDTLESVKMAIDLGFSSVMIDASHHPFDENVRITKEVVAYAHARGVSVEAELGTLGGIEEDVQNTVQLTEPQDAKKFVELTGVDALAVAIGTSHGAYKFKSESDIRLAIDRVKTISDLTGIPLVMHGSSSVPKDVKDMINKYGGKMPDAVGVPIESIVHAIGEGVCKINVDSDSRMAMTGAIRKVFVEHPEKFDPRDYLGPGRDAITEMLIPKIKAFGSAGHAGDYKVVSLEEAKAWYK
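40 nM FBPA preincubated 10 min at RT with compound (up to 57.5 uM final), then substrate plus GAPDH/TPI/NAD/arsenate coupling and diaphorase/resazurin added. Fluorescence read after 20 min at RT, 525/598 nm.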
NS1 inh: inhibitors of influenza NS1 protein function; Potency, µM (highest dose often 46.1 µM), without a hit: at the highest dose activity, positive = more growth; 270,000 compounds, 0.4% hits; calls by dose curve; further: potency means the concentration at half of the fitted maximal effect; actives are rising curves; nearly all actives have a fitted effect of over 50% in size
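Read-out: OD600 growth recovery of NS1-expressing budding yeast. Cells grown overnight at 30C in -URA glucose medium, washed, resuspended and diluted 1:100 in 2% galactose assay medium, pH 6.0. Same strain lacking NS1 served as positive control.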
* marks the source's active call; other numbers are inactive results; ? = inconclusive; · = not tested or not shown; [ ] = remark or other dose. In the library only some 14% were active in any assay of this set; here they are far more common. Unless noted, the call rests on the fitted dose curve; in most records, active means well fitted curve in the direction sought with a large enough effect; inconclusive means small, poorly fitted or top-dose-only effect, or another doubt; inactive means no such curve, though single readings can be large; an effect the other way counts as inactive or inconclusive.

SMILES	CHX counter	Shiga inhibitor	LmPK inhibitor	FBPA Giardia inh	NS1 inh
O=C(Nc1ccccc1)C(Cl)C(=O)c1ccccc1 (stereo unspecified)	36*	·	10%	-12%	-136%
NC(N)=Nc1nc(CCN2C(=O)c3ccccc3C2=O)cs1	3	8	-3%	3%	10%
COc1cccc(/C=N/NC(=O)C[n+]2ccccc2)c1O	-1	-1	0%	-27%	9%
Cc1noc(C)c1-c1ccc2ncnc(NCc3cccc(Cl)c3)c2c1	7	9	·	-3%	·
CNC(=O)COC(=O)c1ccc2c(c1)NC(=O)C1CCCN21 (stereo unspecified)	9	-23	-6%	8%	15%
CCOc1cc(/C=C2/SC(=S)N(Cc3ccccc3)C2=O)ccc1O	16*	42*	-3%	-11%	?
CCn1cc(C(=O)NCCCN2CCCC(C)C2)c(=O)c2cc(S(=O)(=O)N(C)C3CCCCC3)ccc21 (stereo unspecified)	-5	-9	6%	18%	0%
Cc1ccc(N2CCN(S(=O)(=O)c3ccc4oc(=O)ccc4c3)CC2)c(C)c1	-1	19	2%	-1%	-51%
COC(=O)[C@@H]1[C@@H](C#N)C2(c3ccccc3-c3ccccc32)N(c2ccc(Cl)cc2)N1C#N	12*	47*	5%	-19%	-16%
COc1ccccc1NS(=O)(=O)c1cccc(NC(=O)Nc2ccccc2)c1	-1	-3	4%	-4%	22%
CC1=CC2=NC(=O)/C(=C/c3cccs3)C(=N)N2O1	-1	-14	-1%	-2%	-5%
Cc1ccccc1NC(=O)c1cccc(NC(=O)c2ccco2)c1	7	8	-1%	7%	-68%
O=C1O/C(=C\c2ccccc2)c2ccccc21	31*	45*	-11%	2%	0%
O=C(Nc1ccc(N2CCCCC2)cc1)c1cccnc1Cl	33*	72*	-1%	-9%	0%
COc1cccc(C2=CC(c3ccccc3)n3nnnc3N2)c1 (stereo unspecified)	1	3	1%	-16%	-14%
C=C(C)C1CC=C(C)/C(=N/NC(=O)c2cccs2)C1 (stereo unspecified)	22*	77*	-2%	5%	1%
Cc1cccc(OCc2nnc(SCCC(=O)O)n2-c2ccccc2)c1	-1	·	31%	5%	12%
COc1ccc(NC(=O)O/N=C/c2ccccc2Cl)cc1	30*	72*	-1%	-9%	-3%
CN(C)c1ccc(C(=O)OCc2ccccc2)cc1	35*	51	-3%	2%	-3%
CCCN1CCC(=O)N(C(CSc2ccc(Br)cc2)CC(C)C)CC1 (stereo unspecified)	36*	89*	·	6%	·
COC(=O)NC(/C(C(=O)OC)=C(\C)NCc1ccccc1)c1cccc(F)c1 (stereo unspecified)	·	·	·	-5%[12.9 µM]	·
COc1nc(C)ccc1-c1noc(-c2ccncc2)n1	23*	25	-2%	4%	0%
O=C(NC(=S)NCCC1=CCCCC1)c1ccco1	37*	107*	4%	-6%	-19%
Cc1cc(F)ccc1NC(=O)Nc1ccc2c(c1)OCO2	12*	11	-3%	·	2%
N#CC(=C1CCCC1)c1nc(-c2cc3ccccc3oc2=O)cs1	32*	51*	-4%	6%	1%
SMILES	CHX counter	Shiga inhibitor	LmPK inhibitor	FBPA Giardia inh	NS1 inh
CCCn1cc(S(=O)(=O)c2ccc(F)cc2)c(=O)c2cc(OCC)ccc21	-2	-6	5%	·	9%
COc1ccc(N(C)C(=O)Cc2c(C(=O)O)n(C)c3ccccc23)c(OC)c1	-3	1	5%	4%	5%
CCOc1ccc(Oc2ccc(Cl)cc2N)cc1	24*	29*	3%	-17%	·
COC(=O)CNC(=O)COc1ccccc1	-1	-14	1%	5%	19%
FC(F)(F)c1ccccc1-n1c(-c2cnccn2)n[nH]c1=S	41*	53*	?	?	-6%
Cn1c(CCc2ccc(N)cc2)nc2ccccc21	32*	60	?	-6%	-1%
COc1cc(C(=O)NCC(=O)N/N=C/c2cccc(OC(=O)c3ccco3)c2)cc(OC)c1OC	15*	56	2%	-5%	·
Cc1cc(C)c2oc(=O)cc(CN3CCC(C)CC3)c2c1	-1	-1	4%	6%	5%
Cc1ccc(-c2csc(N=C(N)N)n2)c(C)c1	36*	37*	0%	0%	-4%
CC1=NN(c2ccccc2)C(=O)/C1=C/c1c(O)n(-c2ccc(F)c(Cl)c2)[nH]c1=O	17*	19	1%	5%	-6%
